PLK1 PBD block – PLK1 (human) polo-box domain binding inhibition. P53350. AID 720504. Plk1 PBD binding of FITC phosphopeptide, fluorescence polarization. Potency, µM, for inactives: max response, negative = inhibition, actives largely listed as inhibitors. 2.8% of 360,000 active; further: series mostly up to about 57 µM; on the % scale 0 is the no-effect control and ±100 the full control effect; nearly all actives have a fitted effect of over 65% in size
BRCA1 expr act – BRCA1 expression activation | MCF7-BRCA1-FFLuc reporter, luminescence, 48 h; response scale: scaled: vehicle 0%, 10 µM genistein 100% | Potency, µM (highest dose often 46.1 µM), for the others: at the highest dose activation, actives largely listed as activators | 1.1% of 380,000 active | AID 624202; further: nearly all actives have a fitted effect of over 80% in size
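Reporter cells (MCF7, BRCA1 promoter-firefly luciferase) received library compounds across a concentration series for 48 h. End-point luminescence was measured and concentration-effect curves derived after normalization.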
Tb PFK inh – T. brucei PFK enzyme inhibition | O15648 | T. brucei PFK, ADP-Glo luminescence | Potency, µM (highest dose often 57.5 µM), for inactives: at the top dose activity, negative = inhibition, actives largely listed as inhibitors | 0.17% of 330,000 active | AID 485367;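 further: 0% = uninhibited 1x PFK enzyme wells and -100% = no-enzyme wells; nearly all actives have a fitted effect of over 60% in size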
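Luminescent ADP detection (ADP-Glo, two-step: ATP depletion then ADP-to-ATP conversion for luciferase) reported PFK activity after 45 min room-temperature reaction of 1.25 nM enzyme with 0.5 mM F6P and 0.1 mM ATP at pH 8.0.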
VDR inh – inhibitors of human vitamin D receptor. P11473. VDR-SRC2-3 peptide fluorescence polarization, 2 h. Potency, µM, without a hit: max response, negative = inhibition, usual class: inhibitors. 0.93% of 400,000 active. AID 504847; further: on the % scale 0 is the no-effect control and ±100 the full control effect
Target sequence (P11473 whole entry, looked up): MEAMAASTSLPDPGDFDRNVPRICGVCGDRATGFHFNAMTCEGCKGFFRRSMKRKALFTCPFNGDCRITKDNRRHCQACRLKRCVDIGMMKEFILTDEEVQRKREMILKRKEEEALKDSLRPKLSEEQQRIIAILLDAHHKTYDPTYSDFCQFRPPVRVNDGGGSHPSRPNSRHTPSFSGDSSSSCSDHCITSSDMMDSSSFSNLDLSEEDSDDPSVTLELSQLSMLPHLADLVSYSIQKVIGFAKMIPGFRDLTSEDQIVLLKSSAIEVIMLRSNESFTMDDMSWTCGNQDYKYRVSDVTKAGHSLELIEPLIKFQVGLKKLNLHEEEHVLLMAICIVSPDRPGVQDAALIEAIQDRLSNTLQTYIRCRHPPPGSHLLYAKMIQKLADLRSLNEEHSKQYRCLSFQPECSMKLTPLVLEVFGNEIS
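After 23 nl compound addition and a short centrifugation, plates sat for 2 hours at ambient temperature; polarization of fluorescence then indicated loss of VDR binding to peptide SRC2-3.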
The depositor's hits bear a star; ? = inconclusive; nt = no result shown; [ ] = another dose, or the depositor's remark. Compounds with a hit are over-represented: about 3.9% of the library has one in this group of screens. The call rests on the fitted dose curve; in most records, active means well fitted curve in the direction sought with a large enough effect; inconclusive means small, poorly fitted or top-dose-only effect, or another doubt; inactive means no such curve, though single readings can be large; an effect the other way counts as inactive or inconclusive. Potency means the concentration at half of the fitted maximal effect.

SMILES | PLK1 PBD block | BRCA1 expr act | Tb PFK inh | VDR inh
COC(=O)c1sccc1S(=O)(=O)N(CC(=O)NCc1ccccc1)c1ccccc1 | nt | nt | nt | -7%
C=CCOc1c(Br)cc(/C=N/O)cc1OCC | 30µM* | -25% | -1% | -17%
CCC(=O)N1CCCC(C(=O)NS(=O)(=O)c2cc(C)c(Cl)cc2C)CC1 (centres undefined) | -6% | 16% | nt | nt
CCCCCCCCCCCCN1[C@@H](CC(=O)O)c2cc(C(F)(F)F)ccc2S1(=O)=O | 34µM* | 5% | nt | ?
CCC(C)NC(=O)c1ccc2c(c1)nc1n2CCCCC1 (centres undefined) | nt | nt | nt | 16%
OC(Cc1cccc(C=NN2CCOCC2)n1)(C(F)(F)F)C(F)(F)F | 0% | -12% | nt | nt
CC(=O)c1ccc(-c2ccc(C(=O)Nc3nc(-c4ccccn4)cs3)o2)cc1 | 27µM* | -40% | 2% | -18%
COc1cc(/C=C2/C(=N)N3C(=NC2=O)SN=C3S(=O)(=O)C(C)C)ccc1OS(=O)(=O)c1ccccc1 | nt | nt | -1% | nt
O=C(CSc1nnc(-c2cccc(Br)c2)o1)NCC1CCCO1 (centres undefined) | -9% | -7% | nt | nt
Cc1ccc(-n2c3nc(=O)[nH]c(=O)c-3cc3cc([N+](=O)[O-])ccc32)cc1 | 17µM* | -43% | 0% | ?
Cc1cc(C)cc(NC(=O)COC(=O)CCCC2=NS(=O)(=O)c3ccccc3N2)c1 | -10% | -9% | 0% | -12%
Cc1noc(C)c1CSc1ccc(Br)cc1 | ? | 15% | 14% | -8%
COc1ccc(-c2noc(CSc3ccccc3)n2)cc1OC | -8% | 11µM* | -1% | -1%
Cc1cc(C)c(C#N)c(Cl)n1 | -2% | 4% | -5% | -2%
COc1cc(/C=C2\SC(=S)N(CC(=O)O)C2=O)ccc1OS(=O)(=O)c1ccc(C)cc1 | 21µM* | -8% | 0% | ?
Cc1cc(O)c(C(C)C)cc1N=Cc1ccccc1O | 10% | -19% | 1% | 40µM*
O=C(c1ccccc1)N1CCCC(C(=O)N2CCN(c3ccccc3)CC2)C1 (centres undefined) | 27µM* | -16% | -6% | ?
O=C(c1ccccc1)N1CCN(c2ccccc2)CC1 | -11% | 2% | nt | 5%
CCOCCOC(=O)c1ccc(NC(=O)/C=C/c2ccc(OC)c(OC)c2)cc1 | nt | nt | nt | -2%
CN1/C(=C/C=C/c2n(C)c3cc([N+](=O)[O-])c([N+](=O)[O-])cc3[n+]2C)C(C)(C)c2ccccc21 | 4% | -58% | nt | nt
CC(C)C[C@@H](CSc1ccc(Br)cc1)N1CCN(C)CCC1=O | -17% | 10µM* | -19% | -11%
CCN(CC1CCCO1)C(=O)c1cc(COc2cc(C)c(Cl)c(C)c2)on1 (centres undefined) | -3% | 6.3µM* | -2% | -10%
Cc1ccc(NC(=O)c2cc3ccccc3cc2O)cc1 | 3% | ? | 0% | ?
CC(C)C1Cc2[nH]c(=O)c(C(=O)O)cc2CO1 (centres undefined) | -1% | 8.9µM* | -13% | -5%
CCOC(=S)N/C(=N\S(C)(=O)=O)c1ccccc1 | 17µM* | 6% | 0% | -24%
SMILES | PLK1 PBD block | BRCA1 expr act | Tb PFK inh | VDR inh
CSc1ccc(CCNC(=O)CCc2c(C)nc3ncnn3c2C)cc1 | nt | 4% | nt | -18%
COC(=O)[C@H]1C2CC3c4[nH]c5ccccc5c4CCN3CC2CC[C@@H]1O (some centres undefined) | nt | nt | nt | 15%
O=C(O)c1ccc(N/N=C/c2ccc(OC(=O)c3cccc(Cl)c3)cc2)cc1 | 21µM* | ? | 2% | -13%
CC(=O)OCc1c(C(F)(F)F)nn(C)c1Oc1ccccc1 | -9% | -4% | -4% | 1%
COc1cccc(-c2nnc3sc(-c4ccco4)nn23)c1 | -7% | 8.9µM* | 1% | 0%
CCN(CC)CCC(=O)N1c2ccccc2Sc2ccc(C(F)(F)F)cc21 | nt | nt | nt | 28µM*
CCCc1c(C)c2ccc(OCC(C)=O)cc2oc1=O | -4% | 5.6µM* | -3% | -5%
O=C(Nc1cc(S(=O)(=O)N2CCOCC2)ccc1N1CCOCC1)c1ccc(Cl)nc1 | 30µM* | 1% | 0% | -23%
CCOC(=O)/C(=C\c1cn(C)c2ccccc12)[N+](=O)[O-] | 1.7µM* | -29% | -7% | 50µM*
O=C(Nc1ccc2c(c1)CCC2)Nc1ccc2c(c1)OCO2 | -4% | ? | -5% | -16%
C=CCn1c(C)csc1=Nc1ccccc1C | 30µM* | 24% | -4% | -6%
NS(=O)(=O)c1ccc(NS(=O)(=O)c2ccc(C3CNC(=O)C3)cc2)cc1 (centres undefined) | 30µM* | 1% | 0% | ?
O=C(CNC(=O)c1cccs1)N/N=C/c1c[nH]c2ccccc12 | 19µM* | -8% | -3% | -2%
CCc1cccc(C)c1NC(=O)COC(=O)Cc1ccccc1 | -7% | 13% | nt | nt
O=C(COc1cccc(F)c1)Nc1nc(-c2ccccn2)cs1 | 11µM* | -68% | nt | nt
Cc1ccc(CNC(=O)C2CCN(C(=O)c3cnn(-c4ccccc4)c3-n3cccc3)CC2)cc1 | nt | nt | nt | -7%
CCOC(=O)c1cc(S(=O)(=O)Nc2ccc(OC)c(Cl)c2)[nH]n1 | nt | 5% | nt | 24%
O=C(NCC(O)c1ccccc1)c1cccs1 (centres undefined) | -16% | 7.1µM* | 11% | -8%
O=c1[nH]c(=S)[nH]c2scc(-c3ccc(Br)cc3)c12 | 27µM* | -18% | nt | -13%
Clc1ccc(Cc2nnc(-c3ccccc3Br)o2)cc1 | -9% | 14µM* | -1% | 4%
N#CCCn1cc(C(=O)NCc2ccccc2)c(-c2cccs2)n1 | 7% | 0% | 1% | -9%
CCC1=NN2C(=N)/C(=C\c3ccc(SCc4ccco4)o3)C(=O)N=C2S1 | ? | -4% | -12% | -10%
O=C1NC(=S)NC(=O)C1=Cc1ccccc1C(=O)O | 24µM* | 2% | nt | ?
O=C1[C@@H]2C[C@@H]3C[C@H]1C[C@@](O)(C3)C2 | nt | nt | nt | 9%
COc1ccc(/C=N/n2c(N)nc3ccccc32)cc1OC | -4% | 55% | 1% | -4%
SMILES | PLK1 PBD block | BRCA1 expr act | Tb PFK inh | VDR inh
COc1cc(Br)c(CC(=O)NO)cc1OC | nt | 14% | nt | nt
O=c1cc2oc3cc(O)c(O)cc3c(-c3ccccc3O)c-2cc1O | 24µM* | -32% | ? | ?
CCC(=O)NCCc1nc2cc(NC(=O)c3ccccc3OC)ccc2n1C | -7% | ? | -1% | 8%
O=C(O)/C=C/C(=O)Nc1ccc2c(c1)C(=O)c1ccccc1C2=O | -6% | 11µM* | 16% | -21%
COc1ccc(NC(=O)C(Cc2ccccc2)NS(=O)(=O)c2ccc3c(c2)CCC(=O)N3)c(OC)c1 (centres undefined) | nt | 0% | nt | -15%
CC1(C)CC(=O)c2cc(C(=O)NCCc3ccccc3)c(=O)[nH]c2C1 | nt | 61% | nt | nt
O=C(N/N=C/c1ccc([N+](=O)[O-])o1)c1cc2c(ccc3ccccc32)o1 | 15µM* | 31% | -4% | -11%
CC(C)(C)c1ccc2c(c1)OC(C(=O)N/N=C\c1ccc(-c3cccc(C(=O)O)c3)o1)CO2 (centres undefined) | 19µM* | ? | -10% | ?
COc1cc(C(=O)NCCc2ccc(S(N)(=O)=O)cc2)cc(OC)c1OC | 1% | 3% | 1% | 10%
CC(C)(C)c1cnnn1-c1ccc(C(=O)CCl)cc1 | 6.7µM* | 9% | 2% | 79µM*
O=C(COc1ccccc1F)Nc1ccc2nc(SCC(=O)N3CCc4ccccc43)sc2c1 | nt | 0% | nt | 9%
